SMN2 splice enh: enhancers of SMN2 splice variant expression | HEK293 SMN2-luciferase splicing reporter, luminescence, 30-36 h | Potency, µM (highest dose often 46.1 µM), without a hit: at the highest dose activity change, positive = activation, usual class: activators | 210,000 tested, 2.8% active | AID 1458; also: % of control where 0% means no effect; nearly all actives have a fitted effect of over 55% in size
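qHTS luciferase splicing reporter: luminescence rises when SMN2 exon 7 is included in transfected HEK293 cells. Compound exposure lasted 30-36 h at 37C, with 4.5 mM final sodium butyrate as control, followed by a ONE-Glo read.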
Rab9 prom act: activates the Rab9 promoter. Potency, µM (doses to about 9.22 µM), for inactives: at the highest dose activation, negative = inhibition, most hits filed as activators. Huh7 Rab9 promoter-luciferase reporter, luminescence, 24 h. 320,000 tested, 2.8% active; also: % of control where 0% means no effect; nearly all actives have a fitted effect of over 60% in size
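Luminescence from Amplite-detected luciferase (10 minutes, ambient) reports Rab9 promoter activation. Before that, stable Rab9-luciferase Huh7 cells (1500/well, reduced-serum OP-MEM I plus 10% FBS) were exposed to compound for 24 hours at 37C.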
ELG1 genotoxic: inducers of genotoxicity in HEK293T ELG1-luciferase cells; HEK293T ELG1-luciferase reporter, luminescence, 16 h; AID 504466; 330,000 tested, 1.3% active; Potency, µM (titrated, usually from 46 µM), for the others: at the top dose activity change, positive = activation, actives largely listed as activators; also: % of control where 0% means no effect; nearly all actives have a fitted effect of over 60% in size
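HEK293T cells expressing luciferase-tagged ELG1 were exposed to compound or DMSO vehicle for 16 hr at 37 °C and 5% CO2. Luciferase activity was then measured with ONE-Glo after 30 min at room temperature.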
NPC1 promoter act: activators of NPC1 promoter; Huh7 NPC1 promoter luciferase reporter, 24 h; Potency, µM (top dose mostly 9.22 µM), for the others: at the highest dose activation, most hits filed as activators; 320,000 tested, 2.4% active; AID 485313; also: % of control where 0% means no effect; nearly all actives have a fitted effect of over 60% in size
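Cells: Huh7 expressing luciferase under the NPC1 promoter, 1500/well. Seeded 2 h, compound added, incubated 24 h at 37 °C. Luciferase reagent, 10 min ambient, then luminescence.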
FLuc counter: firefly luciferase modulation, counter-screen for miR-21 project; 360,000 tested, 6.9% active; purified FLuc, Km substrates, luminescence inhibition; Potency, µM (doses to about 57.5 µM), for inactives: at the highest dose activity change, negative = inhibition, usual class: inhibitors; P08659;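 also: plate controls were vehicle for no effect and reference inhibitor for full effect; nearly all actives have a fitted effect of over 55% in size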
Target sequence (P08659 whole entry, looked up): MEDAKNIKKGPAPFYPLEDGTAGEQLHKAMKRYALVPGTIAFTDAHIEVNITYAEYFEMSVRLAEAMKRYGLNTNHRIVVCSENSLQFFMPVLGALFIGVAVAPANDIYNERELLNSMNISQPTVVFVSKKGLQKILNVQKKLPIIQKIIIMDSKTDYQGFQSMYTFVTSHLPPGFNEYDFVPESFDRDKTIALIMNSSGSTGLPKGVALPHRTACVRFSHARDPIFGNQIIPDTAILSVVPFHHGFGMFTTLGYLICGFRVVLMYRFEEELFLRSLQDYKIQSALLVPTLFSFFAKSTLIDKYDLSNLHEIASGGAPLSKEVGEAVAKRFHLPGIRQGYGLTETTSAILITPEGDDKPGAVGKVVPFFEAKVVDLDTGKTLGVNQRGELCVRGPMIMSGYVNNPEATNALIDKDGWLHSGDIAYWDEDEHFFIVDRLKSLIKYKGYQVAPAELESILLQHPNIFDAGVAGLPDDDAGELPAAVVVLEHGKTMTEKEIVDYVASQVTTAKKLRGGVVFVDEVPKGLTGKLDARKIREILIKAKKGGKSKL
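Purified P. pyralis luciferase, 10 nM final, with Km-level 10 uM D-luciferin and 10 uM ATP in 50 mM Tris acetate pH 7.5, 10 mM Mg acetate, 0.01% Tween-20, 0.05% BSA; 6-point qHTS titration about 60 µM downward; luminescence read.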
* hit, by the source's call; ? = inconclusive; . = no result shown; [ ] = remark or other dose. Most compounds without a hit are left out; they make up all but 7.4% or so of the library. Calls follow the shape of the dose curve; as a rule, active = well fitted curve in the direction sought with a large enough effect; inconclusive = small, poorly fitted or top-dose-only effect, or another doubt; inactive = no such curve, though single readings can be large; an effect the other way counts as inactive or inconclusive. Potency is read from the fitted curve at half-maximal effect.

SMILES | SMN2 splice enh | Rab9 prom act | ELG1 genotoxic | NPC1 promoter act | FLuc counter
Fc1ccccc1 | -2% | . | . | . | .
COc1ccccc1N1CCN(/N=C/c2cccc(Cl)c2)CC1 | . | 2.2µM* | 16µM* | 3.2µM* | 12µM*
CCCc1[nH]n(-c2nc3ccccc3s2)c(=O)c1C=NCCCOC | . | 5% | 7% | 13% | -16%
COc1cccc(NC(=O)C(=O)NCC2CCCN2S(=O)(=O)c2ccccc2)c1 (stereo unspecified) | . | ? | 3% | 16% | 15µM*
N[C@@H](CSS(=O)(=O)O)C(=O)O | 3% | . | . | . | .
NC(=O)C1CCN(c2nc(-c3ccc(Br)cc3)cs2)CC1 | 4µM* | 2.5µM* | 6.5µM* | ? | -13%
CCN=c1scc(C)n1/N=C/c1cc(Br)c(O)c(OC)c1 | ? | 1% | 6% | 0% | ?
O=C(CC1N=C2c3ccccc3N=C(SCc3ccc(F)cc3)N2C1=O)NCc1ccco1 (stereo unspecified) | ? | -2% | 24% | -2% | -17%
O=C1NCCN/C1=C\C(=O)c1ccc(Cl)cc1 | . | 3.5µM* | ? | 1.6µM* | 11µM*
COc1ccc(NC(=O)c2c(NCc3cccc(OC)c3)sc3c2CCC3)cc1 | . | . | . | . | -18%
COCC(C)n1c(C)cc(C(=O)CSc2nc3ccccc3c(=O)[nH]2)c1C (stereo unspecified) | -42% | 21% | -7% | 13% | ?
COC(=O)c1ccc(-c2sc3nc(N4CCOCC4)c4c(c3c2N)CC(C)(C)OC4)o1 | 32µM* | 0% | 1% | 1% | -2%
COc1ccc(NC(=O)CN(C)C(=O)c2cc(-c3ccc(OC)cc3)nc3ccccc23)cc1 | . | 13% | -27% | 10% | 8.5µM*
COc1ccc(Nc2ncnc3c2c(C)c(C)n3CCO)cc1 | . | 1.6µM* | 8.2µM* | 1µM* | 5.4µM*
N=C1/C(=C\c2ccc(SCc3ccco3)o2)C(=O)N=C2SC=NN12 | 1% | 22% | 6% | -1% | 8.5µM*
Cn1cccc1C(=O)C(=O)Nc1cccc(Cl)c1Cl | 25µM* | 22% | ? | 5% | 2.4µM*
Cc1cccc(-n2c(O)c(C=Nc3cccc(O)c3)c3ccccc3c2=O)n1 | . | 1% | -7% | -1% | -11%
Cc1ccc(NC(=O)Nc2ccc3c(c2)nc(C)n3C)cc1C | . | 0.63µM* | ? | 1.3µM* | 2.7µM*
CCOc1ccc(N=Nc2c(=O)[nH]n3c(C)cc(C)nc23)cc1 | -6% | 5% | 3% | 4% | -19%
Cc1ccc(S(=O)(=O)N2CCOCC2)cc1NC(=O)COc1ccc(-c2nnco2)cc1 | -13% | 0% | -11% | -4% | -12%
Cc1cc(C)c(-c2csc(NC(=O)C3=COCCO3)n2)c(C)c1 | . | -5% | ? | -2% | -1%
Cc1ccc2nc(SCC(=O)c3cc(C)n(C)c3C)[nH]c2c1 | 11% | -1% | 12% | 6% | -19%
Fc1ccc(-c2ccc(CNCc3ccccn3)o2)cc1 | . | 5% | ? | 27% | 24µM*
C#CCN1C(=O)S/C(=C/C=C/c2ccc(N(C)C)cc2)C1=O | 7.1µM* | 2µM* | 9.2µM* | 3.2µM* | 2.7µM*
O=C1/C(=C/c2cccnc2)CC/C1=C\c1cccnc1 | -21% | -9% | -22% | -2% | ?
CCn1nnc(NC(=O)c2cccnc2)n1 | 14% | 0% | 1% | 1% | 5%
COc1cccc(NC(=O)CCNC(=O)c2ccccc2Cl)c1 | -22% | -2% | 2% | -1% | 5%
CCCCOc1ccc(C(C)NC(=O)c2cccc(Nc3nc4ccccc4n4nnnc34)c2)cc1 (stereo unspecified) | . | . | . | . | 4%
CCOc1ccc(/C=C2/C(=O)N(c3ccc(OC)cc3)C(=S)N2CC(=O)OC)cc1OCC | 13µM* | ? | ? | ? | 6µM*
COc1ccc(-c2cc(C(=O)N3CCN(c4ncccn4)CC3)c3ccccc3n2)cc1OC | . | 0% | -3% | 7% | 13µM*

Assay outcomes deposited in PubChem BioAssay by National Center for Advancing Translational Sciences (NCATS).
